Records with an inconclusive call do not appear. Values without a mark were called inactive. The source made the active and inactive calls. Calls come from the whole dose curve; as a rule, active = well fitted inhibition curve with a large enough effect; inconclusive = small, poorly fitted or top-dose-only effect; inactive = flat fitted curve, though single readings scatter.
Each compound was assayed against Muscarinic acetylcholine receptor M1 (Rattus norvegicus) (UniProt P08482) (assay: Counterscreen Concentration-Response Assay for Antagonists of the Neuropeptide S Receptor: Muscarinic Receptor Calcium Signal Transduction.). Conditions: CHO-M1 cells, carbachol-induced calcium fluorescence, FDSS; series mostly up to 20.2 µM; activity, negative = inhibition: at the top concentration.
Method in brief: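 CHO cells stably expressing M1 receptor, calcium-dye loaded, pre-exposed to compound, then stimulated with carbachol (60 nM in stimulation reagent). Peak FDSS kinetic fluorescence over 180 s; AC50 from Hill fit.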

With `CCc1ccc2oc(-c3cc(N)cc(C)c3O)nc2c1` as the compound, how does the “activity, negative = inhibition” value read?
The value was 17.3%.

`COc1ccc(-c2cc(N)n(S(=O)(=O)c3c(F)c(F)c(F)c(F)c3F)n2)cc1OC` was tested. Which Potency did it give?
Its Potency is 11.2 µM (active).

For `N#CC(C#N)=c1ccc2c(c1)NC1(CCCCC1)N=2`, which “activity, negative = inhibition” value is on record?
Its value is -17.5%.

For `CC1CCCCN1S(=O)(=O)c1ccc(C(=O)Nc2sccc2C(N)=O)cc1` (configuration not stated), which “activity, negative = inhibition” value is on record?
The value was -6.92%.

`O=C(O)c1cccc(Nc2ncnc3ccccc23)c1` was tested. Which “activity, negative = inhibition” value did it give?
Its value is -12.1%.

Which “activity, negative = inhibition” value does the source give for `OC(C#Cc1ccccn1)c1cccs1` (configuration not stated) here?
The value was -17%.

For `CN(Cc1cc(=O)[nH]c2ccccc12)C(=O)c1ccccc1`, which “activity, negative = inhibition” value is on record?
Its value is -5.45%.

`CC(=O)c1cc(NC(=O)c2ccccc2)c(=O)oc1/C=C/N(C)C` was tested. Which “activity, negative = inhibition” value did it give?
Its value is -17.1%.

For `Cc1cccnc1NC(=O)c1c(O)c2cccc3c2n(c1=O)CCC3`, which “activity, negative = inhibition” value is on record?
Its value is -12.7%.

`COc1ccc(N(CC(=O)Nc2cccc(SC)c2)S(C)(=O)=O)cc1Cl` was tested. Which “activity, negative = inhibition” value did it give?
The value was 7.48%.

With `CCOc1ccc(N2C(=O)CC(NCCc3ccncc3)C2=O)cc1` (configuration not stated) as the compound, how does the “activity, negative = inhibition” value read?
The value was 9.94%.

For `Cc1ccc(Cn2cc(SCC(=O)Nc3nccs3)c3ccccc32)cc1`, which “activity, negative = inhibition” value is on record?
Its value is -0.635%.

`Cc1ccc(/C=C2\SC(=S)N(CC(=O)Nc3ncc(Cc4ccccc4Cl)s3)C2=O)cc1` was tested. Which “activity, negative = inhibition” value did it give?
The value was -5.69%.

`C(=C\c1ccccc1)/C=N/N1CCN(c2ccccn2)CC1` was tested. Which “activity, negative = inhibition” value did it give?
Its value is 8.26%.

For `Nn1c(COc2ccccc2)nnc1SCc1cc(=O)[nH]c2ccccc12`, which “activity, negative = inhibition” value is on record?
Its value is 3.18%.

For `COc1ccc(N=C2S/C(=C\c3ccc(N4CCOCC4)o3)C(=O)N2CCc2c[nH]c3ccccc23)cc1`, which Potency is on record?
The Potency was 5.01 µM (active).

Which “activity, negative = inhibition” value does the source give for `CN(C)c1ccc(N=Cc2ccco2)cc1` here?
Its value is 3.92%.

For `O=C1CC(NCc2ccncc2)C(=O)N1c1ccccc1` (configuration not stated), which “activity, negative = inhibition” value is on record?
Its value is 7.55%.

`CCC(C)(C)NC(=O)Cc1ccc(C)cc1` was tested. Which “activity, negative = inhibition” value did it give?
The value was 4.41%.

With `CC(=O)n1nc2nc(C)cc(C)c2c1N` as the compound, how does the “activity, negative = inhibition” value read?
Its value is -5.44%.

With `Cc1nn(C(=O)c2cccs2)c(N)c1-c1ccccc1` as the compound, how does the “activity, negative = inhibition” value read?
Its value is 5.89%.

`c1cncc(-c2nc(-c3ccco3)cs2)c1` was tested. Which “activity, negative = inhibition” value did it give?
The value was 3.25%.

`O=C(CSc1n[nH]c(-c2cccnc2)n1)Nc1ccnc2ccccc12` was tested. Which “activity, negative = inhibition” value did it give?
Its value is 3%.

How did the “activity, negative = inhibition” value turn out when `CCn1cc(C(=O)NCC2CCCO2)c(=O)c2cc(S(=O)(=O)N3CCCCCC3)ccc21` (configuration not stated) was run?
Its value is 20.3%.

`O=C(/C(=C/c1ccc(Cl)cc1)c1nc2ccccc2[nH]1)c1cccs1` was tested. Which Potency did it give?
Its Potency is 7.94 µM (active).

Which “activity, negative = inhibition” value does the source give for `C#CC(=O)N(c1cccc(OC)c1)C(C(=O)NC1CCCC1)c1cccs1` (configuration not stated) here?
Its value is -9.03%.

Which “activity, negative = inhibition” value does the source give for `CN(C)c1ccc(N2CN=C3SCC(=O)N3C2)cc1` here?
The value was -3.33%.
